Assay outcomes (PubChem)
This is one part of a sample in which hits are shown more often than they occur.
Tb PYK inh – inhibitors of Trypanosoma brucei pyruvate kinase; actives 0.12% (n = 410,000); TbPYK enzyme, Kinase-Glo Plus ATP luminescence, 45 min; AID 624173; Q57TT1; Potency, µM (series often up to 76.8 µM), most hits filed as inhibitors; active = well fitted curve in the direction sought with a large enough effect; inconclusive = small, poorly fitted or top-dose-only effect, or another doubt; inactive = no such curve, though single readings can be large; an effect the other way counts as inactive or inconclusive; also: nearly all actives have a fitted effect of over 50% in size
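T. brucei PYK with substrate was exposed to pin-transferred compounds across a concentration series, then started with 130 uM ADP (final). After 45 min at room temperature, Kinase-Glo Plus luminescence was read, normalized and curve-fitted.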
SARS PLpro yeast – inhibitors of SARS-CoV papain-like protease in yeast; S. cerevisiae expressing SARS-CoV PLpro, growth rescue; Potency, µM (titrated, usually from 32.9 µM), actives largely listed as activators; actives 0.19% (n = 330,000); AID 485353; also: nearly all actives have a fitted effect of over 55% in size
CHX counter – affects cycloheximide protein synthesis inhibition readout, counter-screen; cell reporter, cycloheximide protein synthesis inhibition counterscreen; max response, %; actives 12% (n = 300,000); in the data active = max response mostly above about 13%, no sharp cut-off; inactive = mostly below about 14%; also: read at 38.3 µM for the half of the compounds with a filed dose
Shiga toxin inh – blocks Shiga toxin action in Vero cells; AID 2315; inhibition, % at 38.7 µM; actives 9.2% (n = 290,000); Vero cells, Shiga toxin protein synthesis inhibition reporter; in the data active = inhibition mostly above about 28%, no sharp cut-off; inactive = mostly below about 43%
NS1 function inh – influenza NS1 inhibition; actives 0.4% (n = 270,000); Potency, µM (top dose mostly 46.1 µM); AID 2326; also: actives are rising curves; nearly all actives have a fitted effect of over 50% in size
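A cell-based growth assay was used: compounds that relieve NS1-induced slow growth of budding yeast raise OD600. Assay medium was yeast nitrogen base with ammonium sulphate and -URA supplement, pH 6.0, with 2% galactose.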
LmPK inhibitor – LmPK (Leishmania mexicana) enzyme inhibition | Q27686 | purified LmPK, Kinase-Glo ATP luminescence, 1 h | Potency, µM (doses to about 57.5 µM), usual class: inhibitors | actives 0.37% (n = 290,000); active = well fitted curve in the direction sought with a large enough effect; inconclusive = small, poorly fitted or top-dose-only effect, or another doubt; inactive = no such curve, though single readings can be large; an effect the other way counts as inactive or inconclusive
Target sequence (Q27686 whole entry, looked up): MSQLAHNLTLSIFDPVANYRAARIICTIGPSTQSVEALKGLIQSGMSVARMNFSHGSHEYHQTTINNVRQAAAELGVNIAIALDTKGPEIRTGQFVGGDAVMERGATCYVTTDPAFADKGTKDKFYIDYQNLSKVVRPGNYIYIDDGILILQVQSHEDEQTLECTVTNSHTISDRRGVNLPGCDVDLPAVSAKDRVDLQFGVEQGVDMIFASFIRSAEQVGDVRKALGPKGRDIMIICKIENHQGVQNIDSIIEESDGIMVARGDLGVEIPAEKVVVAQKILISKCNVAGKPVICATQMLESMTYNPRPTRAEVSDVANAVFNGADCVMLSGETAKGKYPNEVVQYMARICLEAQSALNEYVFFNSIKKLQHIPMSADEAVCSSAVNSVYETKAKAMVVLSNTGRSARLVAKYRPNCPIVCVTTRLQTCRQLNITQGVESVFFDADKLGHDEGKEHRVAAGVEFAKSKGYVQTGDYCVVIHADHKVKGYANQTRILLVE
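Purified LmPK (0.1 nM) with 0.5 mM PEP and 0.1 mM ADP in imidazole buffer pH 7.2 with MgCl2/KCl, 1 h at room temperature. ATP formed was read by luciferase luminescence and normalized to no-enzyme and uninhibited controls.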
Each line names hits and unclear results; the compound was inactive in the other large screens. Unless noted, calls follow the shape of the full dose curve.

Cc1cccc(-n2ncc3c(N4CCC(C)CC4)ncnc32)c1	CHX counter 68, Shiga toxin inh 95
COc1ccc(-c2coc3cc(O)ccc3c2=O)cc1O	CHX counter 41, Shiga toxin inh 38
C[C@H](NC(=O)[C@@H]1Cc2ccccc2CN1)C(=O)NCC1CCCO1 (some centres not stated)	none
Cc1ccc2c(c1)NP(=S)(Oc1ccccc1)N2 (configuration not stated)	none (no result: SARS PLpro yeast, CHX counter, Shiga toxin inh, NS1 function inh, LmPK inhibitor)
COc1ccc2nc(N(Cc3ccccc3)C(=O)CCNC(C)=O)sc2c1	Shiga toxin inh 44
Cc1cc([N+](=O)[O-])nn1CC(=O)NCCc1c[nH]c2ccccc12	none (no result: NS1 function inh)
COc1ccc(C(=O)N2CCC(c3ccncc3)CC2)cc1OC	none (no result: SARS PLpro yeast, CHX counter, Shiga toxin inh, NS1 function inh, LmPK inhibitor)
CN(/N=C/c1cccnc1)c1cnc2ccccc2n1	CHX counter 47, Shiga toxin inh 64 (no result: NS1 function inh)
CC(=NNc1nc2ccccc2s1)c1ccncn1	none (no result: SARS PLpro yeast, CHX counter, Shiga toxin inh, NS1 function inh, LmPK inhibitor)
O=c1[nH][nH]c2c1C(c1ccc(F)cc1)OC(CCc1ccccc1)C2 (configuration not stated)	none (no result: SARS PLpro yeast, CHX counter, Shiga toxin inh, NS1 function inh, LmPK inhibitor)
Cc1cc(Br)c(NC(=O)c2c(-c3c(Cl)cccc3Cl)noc2C)c(Br)c1	none
COc1ccc(-c2csc(=NCCO)n2-c2ccccc2)cc1	CHX counter 17, Shiga toxin inh 71
O=C(Cn1ncc2ccsc2c1=O)N1CCN(c2ccccc2)CC1	none (no result: SARS PLpro yeast, CHX counter, Shiga toxin inh, NS1 function inh, LmPK inhibitor)
O=C(Nc1nc(-c2nc3ccccc3s2)cs1)C1COc2ccccc2O1 (configuration not stated)	CHX counter 23, Shiga toxin inh 68
Cc1ccc(C)c(C(=O)CSc2nnnn2C(C)C)c1	CHX counter 62, Shiga toxin inh 54
O=C(c1cccs1)N1N=C(c2ccccc2)CC1c1ccccc1 (configuration not stated)	none
COc1ccc(/C=N/NC(=O)c2ccn[nH]2)cc1Cn1nc(C)c([N+](=O)[O-])c1C	CHX counter 23, Shiga toxin inh 69
COc1ccc2nc(SCC(=O)Nc3nccs3)[nH]c2c1	CHX counter 20, Shiga toxin inh 43
COc1cccc(NC(=O)Nc2ccc3snnc3c2)c1	none (no result: SARS PLpro yeast, CHX counter, Shiga toxin inh, NS1 function inh, LmPK inhibitor)
c1ccc(-n2cnnc2SCc2cn3ccsc3n2)cc1	none
CC(C)Oc1cccc(C(=O)C2CCCN(Cc3ccon3)C2)c1 (configuration not stated)	CHX counter 8.4
COc1cccc(C2=NN(S(C)(=O)=O)C(c3cccs3)C2)c1 (configuration not stated)	CHX counter 35, Shiga toxin inh 40
CC(C)[C@@H]1Cc2[nH]c(=S)[nH]c(=O)c2[C@H](CCc2ccccc2)O1	none (no result: SARS PLpro yeast, CHX counter, Shiga toxin inh, NS1 function inh, LmPK inhibitor)
COc1ccc(CNC(=O)CSc2nc3ccc(C)cc3[nH]2)cc1	CHX counter 26
N#C/C(=C\c1cccnc1)c1nc2c(s1)CCCC2	CHX counter 44, Shiga toxin inh 156
N#Cc1ccc(N2Cc3ccccc3C2=NC(=O)c2cccnc2Cl)cc1	CHX counter 25, Shiga toxin inh active
Cc1ccccc1CNC(=O)c1cc2ccccc2o1	none (no result: SARS PLpro yeast, CHX counter, Shiga toxin inh, NS1 function inh, LmPK inhibitor)
CCn1c(C)c(C)c2cc(C(=O)NCCc3ccco3)ccc21	Shiga toxin inh 36
O=C(Cn1ccc([N+](=O)[O-])n1)NCCc1c[nH]c2ccccc12	CHX counter 58, Shiga toxin inh 92 (no result: NS1 function inh)
Cc1ccn2c(CN3CCOCC3)c(-c3ccccc3)nc2c1	CHX counter 28, Shiga toxin inh 48
CCC(=O)c1cn(CC(=O)Nc2cc(C)ccc2C)c2ccccc12	none (no result: Shiga toxin inh)
COc1cc(O)cc2occ(-c3ccc(O)cc3)c(=O)c12	CHX counter 13
Clc1ccc(-c2nc(Cc3ccccc3Cl)no2)cc1	none
Cc1cc(Cl)ccc1NC(=O)CN1C(=O)COc2ccc(S(=O)(=O)N3CCC(C)CC3)cc21	none (no result: SARS PLpro yeast, CHX counter, Shiga toxin inh, NS1 function inh, LmPK inhibitor)
COc1ccc(-c2nsc(SCC(=O)NCc3ccc4c(c3)OCO4)n2)cc1	none
COCCN1CN=C(Nc2nc3ccccc3s2)NC1	CHX counter 21, Shiga toxin inh 31
O=C(NCCOc1ccccc1)c1ccc2c(c1)OCO2	none
Cc1cccc(C)c1NC(=O)C1=C(O)c2ccccc2N(C)S1(=O)=O	none
COc1ccc(C2=NOC(Cn3nc(C(=O)O)cc3-c3ccccc3)C2)cc1 (configuration not stated)	Tb PYK inh inconclusive
Cc1ccc(S(=O)(=O)N/N=C\c2cn(-c3ccccc3)nc2-c2ccccc2)cc1	CHX counter 19.7
O=C(Nc1ccc(SC(F)(F)F)cc1)c1ccccn1	CHX counter 30, Shiga toxin inh 113
O=C(Nc1ccc(F)cc1)NC1CCCCC1	CHX counter 37.5, Shiga toxin inh 79.0
O=C(COc1cccc(C(F)(F)F)c1)NCC(c1cccs1)N1CCOCC1 (configuration not stated)	none (no result: CHX counter, Shiga toxin inh, NS1 function inh, LmPK inhibitor)
N#Cc1ccc(COc2cccnc2[N+](=O)[O-])cc1	none
CSc1nsc(SCC(=O)Nc2ccccc2)n1	CHX counter 40
COc1ccc(-c2coc3cc(OC4OC(CO)C(O)C(O)C4O)cc(O)c3c2=O)cc1 (configuration not stated)	none (no result: CHX counter, Shiga toxin inh, NS1 function inh, LmPK inhibitor)
CC(C)CCNC(=O)C1CCN(Cc2cccc(OCc3ccccc3)c2)CC1	none
CCc1ccc(N/C(SCc2cccc(F)c2)=C(/C#N)C(=O)NCc2ccco2)cc1	CHX counter 21.0, NS1 function inh inconclusive
C=CCNc1nc(-c2cc3ccccc3o2)cs1	CHX counter 40.0
O=C(Nc1ccc(Nc2ccccc2)cc1)c1ccc(Cl)cc1	none (no result: SARS PLpro yeast, CHX counter, Shiga toxin inh, NS1 function inh, LmPK inhibitor)
O=C(Nc1ccc(F)cc1F)NC1CCCCCCC1	CHX counter 36.9, Shiga toxin inh 95.5
COc1ccc(OCc2ccc(C(=O)O)cc2)cc1	CHX counter 18
Clc1ccc(/C=N/NC2=Nc3cccc4cccc2c34)cc1	CHX counter 24.3, Shiga toxin inh 85.3
O=C(Nc1nccs1)c1ncc(Cl)c(Cl)c1Cl	CHX counter 42.1, Shiga toxin inh 66.1
CCOc1ccc(C(=O)c2nc3c(n2O)CCCCC3)cc1	none
CS(=O)(=O)c1cnc(-c2ccccc2)nc1Sc1ccc(F)cc1	none
CCOc1ncnc2c1sc1nc3c(cc12)COC(C)(C)C3	none (no result: SARS PLpro yeast, CHX counter, Shiga toxin inh, NS1 function inh, LmPK inhibitor)
C/C(=N\Nc1ccccn1)c1cccs1	CHX counter 46, Shiga toxin inh 93 (no result: NS1 function inh)
COc1ccc(C(=O)COC(=O)/C=C/c2ccccc2)c(OC)c1	none (no result: CHX counter, Shiga toxin inh, NS1 function inh, LmPK inhibitor)
CCNC(=O)c1ccc2nc(CCc3ccccc3)oc2c1	none (no result: SARS PLpro yeast, CHX counter, Shiga toxin inh, NS1 function inh, LmPK inhibitor)
CCc1ccc(NC(=O)c2ccc(F)c(S(=O)(=O)N(CC)c3ccccc3)c2)cc1	CHX counter 14
Cc1ccc2nc(N3CCN(C(=O)C4COc5ccccc5O4)CC3)sc2c1 (configuration not stated)	none (no result: SARS PLpro yeast, CHX counter, Shiga toxin inh, NS1 function inh, LmPK inhibitor)
Cc1cccc(N2CCN(C3=NC(=O)C(=C4CCCCC4)S3)CC2)c1	none (no result: Tb PYK inh)
C[C@@H]1C[C@H](OC(=O)[C@@H](O)c2ccccc2)CC(C)(C)N1C	none (no result: SARS PLpro yeast, CHX counter, Shiga toxin inh, NS1 function inh, LmPK inhibitor)
